Source: PubChem (National Center for Advancing Translational Sciences (NCATS))
The list is not random: actives were taken first. Their share in the collection is about 6.6%.
KB-3-1 cytotox: kills parental KB-3-1 adenocarcinoma cells; KB-3-1 viability, CellTiter-Glo ATP luminescence, 72 h; Potency, µM (series often up to 46.1 µM), most hits filed as cytotoxic; 400,000 compounds, 1.4% hits; also: % is scaled to controls: 0 for no effect and ±100 for the full control effect; nearly all actives have a fitted effect of over 60% in size
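Using CellTiter-Glo luminescence, growth of non-resistant KB-3-1 adenocarcinoma cells is assessed 72 h after pin-tool compound addition at 37 °C. Normalized responses across the concentration series yield fitted curves.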
SW480 rereplic: DNA re-replication induction in SW480 cells | SW480 DNA re-replication, Hoechst DNA content imaging, 48 h | Potency, µM (highest dose often 46.1 µM), inactives show at the top dose re-replication activation, usual class: activators | 340,000 compounds, 1.8% hits; also: % of control where 0% means no effect; nearly all actives have a fitted effect of over 55% in size
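Treated cells incubate 48 hr (37 C, 5% CO2), are stained 40 min with Hoechst, and nuclear fluorescence is enumerated; a rise in nuclei with high DNA signal marks re-replication.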
KB-V1 cytotox: KB-V1 MDR subline cytotoxicity | KB-V1 MDR cells viability, CellTiter-Glo, 72 h | Potency, µM (top dose mostly 46.1 µM), hits mostly cytotoxic | 400,000 compounds, 3.4% hits | AID 1347076; also: % is scaled to controls: 0 for no effect and ±100 for the full control effect; nearly all actives have a fitted effect of over 60% in size
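Cytotoxicity toward P-gp-expressing KB-V1 cells was determined as loss of CellTiter-Glo luminescence after 72 h at 37 degrees C. Compounds were tested in quantitative HTS format across a concentration range, with curves fitted to normalized data.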
RGS4 inhibitor: inhibitors of human regulator of G protein signaling 4; Transcreener GDP fluorescence polarization, RGS4-accelerated GTP hydrolysis; Potency, µM (top dose mostly 114 µM), for inactives: at the top dose activity change, negative = inhibition, usual class: inhibitors; 390,000 compounds, 0.039% hits; AID 504845; also: % is scaled to controls: 0 for no effect and ±100 for the full control effect; nearly all actives have a fitted effect of over 75% in size
Target sequence (P49798 whole entry, looked up): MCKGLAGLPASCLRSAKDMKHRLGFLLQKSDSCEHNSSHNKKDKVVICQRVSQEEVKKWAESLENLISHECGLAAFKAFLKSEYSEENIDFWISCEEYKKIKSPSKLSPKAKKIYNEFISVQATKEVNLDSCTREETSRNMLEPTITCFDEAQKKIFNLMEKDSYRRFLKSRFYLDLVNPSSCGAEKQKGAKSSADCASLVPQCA
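MLSMR compounds (23 nl, pin-transferred) preincubated 10 min at room temperature with a 500nM (2x) first reagent, then RGS4 at 900nM (2x) plus Transcreener GDP mix added; fluorescence polarization (620/688 nm) read before and after 90 min at 30 °C.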
TSG101-PTAP inh: blocks PTAP/TSG101 interaction to inhibit HIV-1 budding; Fluorescence polarization, FITC-PTAP peptide / Tsg101 binding; Potency, µM (highest dose often 115 µM), for the others: at the top dose activity change, negative = inhibition, most hits filed as inhibitors; Q99816; 340,000 tested, under 10 active; active = well fitted inhibition curve with a large enough effect in the main read-out, with a control signal flat, not every such curve was filed as active; inconclusive = small, poorly fitted or top-dose-only effect, or effect the other way, or a change in a side signal; inactive = no such curve, though single readings can be large or run the other way; also: % of control where 0% means no effect
Target sequence (Q99816 whole entry, looked up): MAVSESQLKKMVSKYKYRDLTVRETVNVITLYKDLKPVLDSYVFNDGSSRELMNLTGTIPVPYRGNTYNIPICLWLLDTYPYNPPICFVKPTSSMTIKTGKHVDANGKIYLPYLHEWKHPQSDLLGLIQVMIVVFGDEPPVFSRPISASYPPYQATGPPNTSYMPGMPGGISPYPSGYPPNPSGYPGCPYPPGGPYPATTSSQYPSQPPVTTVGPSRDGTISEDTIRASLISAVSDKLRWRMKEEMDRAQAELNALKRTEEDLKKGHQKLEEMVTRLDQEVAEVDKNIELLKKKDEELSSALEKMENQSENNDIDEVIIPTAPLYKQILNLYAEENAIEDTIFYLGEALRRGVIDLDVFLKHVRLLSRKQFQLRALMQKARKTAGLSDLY
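Fluorescence polarization binding of Tsg101 binding domain (10 uM final) to FITC-labeled PTAP peptide (50 nM final) in HEPES pH 7.5 buffer with NaCl, Tween 20, EDTA, TCEP. Compounds added before peptide; binding 20 min at RT.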
MCF10A rereplic: DNA re-replication induction in MCF 10a cells; MCF 10A DNA re-replication, Hoechst nuclear intensity, 48 h; Potency, µM (top dose mostly 46.1 µM), for the others: top-dose activity, positive = re-replication, usual class: activators; 350,000 compounds, 2.9% hits; also: % of control where 0% means no effect; nearly all actives have a fitted effect of over 50% in size
* = called active by the depositor; i = inactive; ? = inconclusive; · = not tested or not shown; [ ] = dose if it differs, or a comment. Unless noted, calls follow the shape of the dose curve; as a rule, active = well fitted curve in the direction sought with a large enough effect; inconclusive = small, poorly fitted or top-dose-only effect, or another doubt; inactive = no such curve, though single readings can be large; an effect the other way counts as inactive or inconclusive. Potency is read from the fitted curve at half-maximal effect.

SMILES | KB-3-1 cytotox | SW480 rereplic | KB-V1 cytotox | RGS4 inhibitor | TSG101-PTAP inh | MCF10A rereplic
COc1ccccc1CN(C)CC(=O)Nc1ccc(Cl)cc1F | i | -60% | i | -8% | 1% | 1.2µM*
Cc1nnc(N/N=C/c2cc([N+](=O)[O-])c(N3CCC(C)CC3)cc2N2CCC(C)CC2)n1N | i | ? | 23µM* | -7% | -4% | ?
COc1ccc(-c2cc(-c3cc(C)ccc3O)[nH]n2)cc1 | ? | ? | ? | 0% | -4% | 18µM*
COc1cc(-c2cc(NC(C)=O)c3ncc(-c4ccc(C(C)=O)cc4)n3c2)cc(OC)c1OC | ? | · | 23µM* | · | · | ·
CC(C)(C)c1ccc(C2Sc3ccccc3NC3=C2C(=O)c2ccccc23)cc1 (centres undefined) | ? | · | ? | -13% | · | ·
O=C(NCCC1=CCCCC1)C1CCCN(S(=O)(=O)c2ccccc2)C1 (centres undefined) | i | 21% | 9.2µM* | 16% | 1% | ?
CC1(NC(=S)Nc2ccc3ccccc3c2)CCS(=O)(=O)C1 (centres undefined) | i | -7% | i | -40% | -1% | -2%
O=C1C=CC(=O)N1c1ccc2c(c1)Cc1cc(F)ccc1-2 | i | ? | i | ? | -4% | ?
N#Cc1ccccc1OCC(=O)N1CCN(c2ccccc2)CC1 | i | · | i | -1% | · | ·
NCCCC(O)(P(=O)(O)O)P(=O)(O)O | · | -10% | · | · | · | -1%
Cc1sc2ncn(CC(=O)N(C)c3ccc(C(C)C)cc3)c(=O)c2c1S(=O)(=O)N1CCC(C)CC1 | i | · | i | -16% | · | ·
COC(=O)c1ccc(-c2n[nH]c(=O)c3ccccc23)cc1 | i | -8% | i | 6% | -8% | 24%
CCOC(=O)c1c(CN2CCNCC2)nc2ccc(Cl)cc2c1-c1ccccc1 | ? | ? | 23µM* | -15% | -2% | ?
CC(C)n1cc(CN2CCCC(C(=O)Nc3cccc(-c4cc5ccccc5[nH]4)c3)C2)cn1 (centres undefined) | ? | ? | ? | 2% | -1% | 16µM*
COc1ccccc1C(=O)N1c2ccccc2Sc2ccccc21 | 21µM* | ? | ? | -9% | -2% | 23µM*
COCc1cc(C)n(CC(=O)NC(C)c2ccccc2)c(=O)c1C#N (centres undefined) | i | 0% | i | -15%[56.9 µM] | -1% | 10%
O=C(Nc1ccc(S(=O)(=O)N2CCCC2)cc1)c1ccc(CN2CCOCC2)cc1 | ? | -6% | ? | -9% | -2% | 4%
CC(C)Oc1ccc(/C=N/NC(N)=S)cc1 | ? | ? | 15µM* | ? | 0% | ?
O=C(Oc1cccc(/C=N/Nc2nc(Nc3ccccc3)nc(N3CCOCC3)n2)c1)c1ccco1 | i | ? | 15µM* | -15% | -2% | ?
O=S(=O)(Nc1ccc(F)cc1F)c1ccc(-n2cccn2)cc1 | i | · | i | 23% | · | ·
CCOc1ccc(OCC)c(NC(=O)c2cc(S(=O)(=O)N3CCc4ccccc43)cn2C)c1 | · | · | · | 5% | · | ·
CCOC(=O)c1c(C)[nH]c(C(=O)COC(=O)CNS(=O)(=O)c2ccc(C)cc2)c1C | i | -3% | 4.6µM* | -9% | 2% | -2%
COc1ccc(-c2cc(C)no2)cc1S(=O)(=O)NC1CCC(C)CC1 (centres undefined) | i | · | i | 12% | · | ·
Cc1ccc(C2=CC(c3ccc(N(C)C)cc3)n3nnnc3N2)cc1 (centres undefined) | i | ? | i | -27% | 5% | 23µM*
CCOC(=O)N1CCN(C(=O)COc2cccc3c2CCN(Cc2cccc(C)c2)C3=O)CC1 | i | 2% | 18µM* | -19% | -4% | 10%
SMILES | KB-3-1 cytotox | SW480 rereplic | KB-V1 cytotox | RGS4 inhibitor | TSG101-PTAP inh | MCF10A rereplic
COc1ccc(NS(=O)(=O)c2ccc(NC(=O)c3ccc(CN4CCOCC4)cc3)cc2)cc1 | ? | ? | i | 2% | -7% | ?
COc1ccccc1NC(=S)N(CCc1ccc(OC)c(OC)c1)Cc1ccccn1 | i | 11% | ? | -11% | -1% | -1%
O=C(Nc1ccc(N2CCN(C(=O)c3cccs3)CC2)cc1)c1ccc(F)cc1 | i | -11% | 0.18µM* | 12% | -3% | 0%
CCCN(CC(=O)Nc1ccccc1C)C(=O)COc1c(Cl)cccc1Cl | i | 5% | 5.8µM* | ? | -3% | 4%
COc1ccc(-c2cc(NC(C)=O)c3ncc(-c4cccc(C(C)=O)c4)n3c2)cc1OC | i | · | i | · | · | ·
O=c1c2ccccc2nnn1CSc1ccccc1 | i | 1% | i | -12% | -2% | 0%
Cc1ccc(S(=O)(=O)N2CCN(c3nc(-c4cscn4)nc4ccccc34)CC2)cc1 | · | · | · | 9% | · | ·
COc1ccc(CC(=O)Nc2nncs2)cc1OC | i | 8.2µM* | i | 6% | -7% | -8%
Cc1ccc2c(c1)CCCN2C(=O)CCc1nc2ccccc2c(=O)[nH]1 | ? | 8.9µM* | ? | ? | -2% | ?
O=S1(=O)C=C(SCc2ccc(Cl)c(Cl)c2)Nc2ccccc21 | ? | ? | 15µM* | -15% | -3% | ?
Cc1cc(C(=O)O)ccc1-c1ccc(/C=C2\NC(=O)N(Cc3ccccc3Cl)C2=O)o1 | i | ? | i | ? | 5% | 2.3µM*
COc1nc(-c2ccccc2)ccc1-c1noc(C)n1 | i | -1% | ? | 17% | -5% | 13µM*
Cc1cc(Nc2ccccc2)nc(-c2ccccc2O)n1 | i | 1% | i | -16% | -6% | ?
CC(=O)Nc1nc2ccccc2n1Cc1ccc(Cl)cc1 | 9.2µM* | ? | ? | -10%[11.4 µM] | -3% | 3%
CCCN(CCC)c1nc(-c2ccccc2F)nc2ccccc12 | i | · | i | -21% | · | ·
CCOC(=O)C1=C(O)CSC1=Nc1ccc(C)cc1 | i | 0% | i | -8% | -1% | -7%
CCOC(=O)N1CCc2c(sc3c2c(=O)n(Cc2ccccc2)c(=O)n3CC(=O)Nc2ccc(F)cc2)C1 | · | · | · | -11% | · | ·
